Assay outcomes as filed in PubChem.
FBPA Giardia inh: Giardia lamblia aldolase inhibition; A8B2U2; purified Giardia FBPA; Potency, µM (doses to about 59.6 µM), inactives show at the highest dose activity, negative = inhibition, actives largely listed as inhibitors; 290,000 tested, 0.71% active; note: potency is the fitted concentration of half-maximal effect; % is set by controls: 0 for no effect and ±100 for the full control effect; nearly all actives have a fitted effect of over 55% in size
Target sequence (A8B2U2 whole entry, looked up): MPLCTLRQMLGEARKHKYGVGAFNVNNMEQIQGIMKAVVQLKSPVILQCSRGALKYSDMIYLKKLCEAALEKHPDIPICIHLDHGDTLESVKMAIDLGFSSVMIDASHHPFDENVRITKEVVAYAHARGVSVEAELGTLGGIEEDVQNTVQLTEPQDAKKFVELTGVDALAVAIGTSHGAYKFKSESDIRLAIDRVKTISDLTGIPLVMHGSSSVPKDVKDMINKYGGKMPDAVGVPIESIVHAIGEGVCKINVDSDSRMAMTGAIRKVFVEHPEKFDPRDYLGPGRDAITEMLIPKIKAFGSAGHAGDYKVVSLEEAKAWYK
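40 nM FBPA preincubated 10 min at RT with compound (up to 57.5 uM final), then substrate plus GAPDH/TPI/NAD/arsenate coupling and diaphorase/resazurin added. Fluorescence read after 20 min at RT, 525/598 nm.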
Shiga toxin inh: Shiga toxin inhibition | Vero cells, Shiga toxin protein synthesis inhibition reporter | inhibition, % at 38.7 µM | 290,000 tested, 9.2% active | AID 2315; in the data active = inhibition mostly above about 28%, no sharp cut-off; inactive = mostly below about 43%; note: 0% is about no effect
CHX counter: counter-screen hit for Shiga toxin inhibitors, cycloheximide; cell reporter, cycloheximide protein synthesis inhibition counterscreen; max response, %; 300,000 tested, 12% active; AID 2314; in the data active = max response mostly above about 13%, no sharp cut-off; inactive = mostly below about 14%; note: read at 38.3 µM for the half of the compounds with a filed dose; 0% is about no effect
NS1 function inh: influenza NS1 inhibition; Potency, µM (top dose mostly 46.1 µM), without a hit: at the top dose activity, positive = more growth; 270,000 tested, 0.4% active; AID 2326; calls by dose curve; note: potency is the fitted concentration of half-maximal effect; actives are rising curves; nearly all actives have a fitted effect of over 50% in size
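S. cerevisiae expressing influenza A NS1, grown in glucose, washed, then diluted 1:100 into pH 6.0 -URA galactose medium with 23 nl compound. Growth recovery read as OD600; NS1-free strain serves as control.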
Pf growth 48h: P. falciparum growth inhibition at 48 hours (one generation). P. falciparum luciferase growth in erythrocytes, 48 h. Potency, µM (doses to about 28.7 µM), for the others: at the highest dose activity change, negative = inhibition, actives largely listed as inhibitors. AID 504832. 310,000 tested, 5.9% active; note: potency is the fitted concentration of half-maximal effect; % is set by controls: 0 for no effect and ±100 for the full control effect
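Read-out is firefly luciferase luminescence from an integrated reporter in P. falciparum, so falling signal marks reduced parasite growth. Infected erythrocytes were at 2% hematocrit and 0.1% parasitemia (final) in Albumax-supplemented RPMI 1640.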
Pf growth 96h: P. falciparum growth inhibition at 96 hour, primary screen for plastid delayed-death inhibitors | P. falciparum luciferase reporter growth, 96 h | Potency, µM (top dose mostly 28.7 µM), without a hit: at the highest dose activity change, negative = inhibition, most hits filed as inhibitors | 320,000 tested, 6.9% active; note: potency is the fitted concentration of half-maximal effect; % is set by controls: 0 for no effect and ±100 for the full control effect
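Erythrocytes infected with luciferase-expressing P. falciparum were dispensed at 2% hematocrit and 0.05% parasitemia (final), then incubated with compounds 96 hours at 37 C in 5% CO2. Luminescence after detection reagent addition reported growth.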
* hit, by the source's call; ? = inconclusive; / = no result shown; [ ] = remark or other dose. An excerpt weighted towards active compounds, which were near 21% of everything screened. Unless noted, calls come from the whole dose curve; as a rule, active = well fitted curve in the direction sought with a large enough effect; inconclusive = small, poorly fitted or top-dose-only effect, or another doubt; inactive = no such curve, though single readings can be large; an effect the other way counts as inactive or inconclusive.

SMILES	FBPA Giardia inh	Shiga toxin inh	CHX counter	NS1 function inh	Pf growth 48h	Pf growth 96h
COc1cc(CNCCN2CCOCC2)ccc1OCc1ccc(Cl)cc1Cl	-13%	-16	-7	6%	9.3µM*	2.3µM*
O=C(NCC(c1ccco1)N1CCN(c2ccccc2)CC1)C(=O)NC1CCCCC1 (stereo unspecified)	/	/	/	/	1%	7%
CC1Cc2cc(/C(O)=C3/C(=O)C(=O)N(CCCn4ccnc4)C3c3ccc(F)cc3)ccc2O1 (stereo unspecified)	-5%	63	21*	-11%	35%	8%
CN1C(=O)C[C@H](C(=O)O)[C@@H]1c1cccnc1	1%	-10	-7	/	/	/
Cc1cc(OCCN2CCCCCC2)ccc1[N+](=O)[O-]	-16%	-3	2	-9%	4%	25%
Cc1cccc(NC(=O)CSCC(=O)Nc2cccc(S(=O)(=O)N3CCCCCC3)c2)c1	/	/	/	/	?	-4%
COC(=O)/C=C/c1ccccc1CN1[C@@H](CC(=O)OC)c2ccccc2S1(=O)=O	/	/	/	/	?	12%
O=C(C1CC1)N(Cc1nc2ccccc2c(=O)[nH]1)Cc1cccs1	-2%	-5	-2	-4%	1.9µM*	-5%
COC(=O)C1=C(C(=O)OC)[C@@H]2N(Cc3ccccc3)c3ccccc3[C@@]23C[C@@H](C(=O)OC)N(S(=O)(=O)c2cccs2)C3=N1	0%[12.9 µM]	/	/	/	/	/
O=C(Nc1nc2ccccc2s1)c1ccc(OCC2CCCO2)cc1 (stereo unspecified)	0%	82*	18*	-3%	93%	0%
COc1cccc([C@@H]2Oc3ccc(Br)cc3C[C@H]2OC(=O)NS(=O)(=O)c2ccc(C)cc2)c1	-1%	/	/	/	/	/
C[C@@H]1C[C@@H]([C@H](O)CC2CC(=O)NC(=O)C2)C(=O)[C@@H](C)C1	6%	/	/	/	0.1µM*	0.1µM*
Cc1cn2c(=O)c(C(=O)N3CCN(c4ccccc4Cl)CC3)cnc2s1	/	/	/	/	46%	23%
O=C(CN1CCc2ccccc2C1)N1CCN(S(=O)(=O)c2ccccc2)CC1	1%	-8	-1	3%	-9%	-19%
CCN(CC)CCNC(=O)c1ccc(NC(=O)c2ccc(COc3ccccc3)cc2)cc1	/	-7	29*	10%	30%	?
C=C(C)COc1ccc(-c2ncncc2-c2ccccc2OC)c(O)c1	1%	1	-2	1%	13µM*	?
COc1ccc(Nc2cc(O)c3ncccc3c2)cc1	/	/	/	/	0.47µM*	0.41µM*
Nc1nonc1C(=O)NCCNC(=O)c1cccc(Cl)c1	8%	-2	-6	-2%	6%	-19%
COc1ccc(/C=C2\SC(N3CCCCC3)=NC2=O)cc1OC	3%	34	9	-3%	/	20%
Cc1c(C)c2c(OCC(=O)NC3CC3)cc3c(c2oc1=O)CCC(C)(C)O3	7%	-3	1	8%	?	12µM*
CC(C)C(=O)NC(=S)Nc1sc2c(c1C(N)=O)CCCC2	-8%	36*	25*	20%	34%	39%
CO[C@@H]1/C=C\CC(=O)N[C@@H](C)C(=O)OC[C@H](NS(=O)(=O)c2ccc(C)cc2)[C@H](C)/C=C\CC(=O)OC[C@H]1C	-5%[12.9 µM]	/	/	/	/	/
Cc1c(NC(=S)NC(=O)c2cc3ccccc3o2)cccc1C(=O)O	-30%	76*	54*	5%	21%	-11%
CCCc1nnc(NC(=O)OCC)s1	1%	4	-2	-1%	51%	-16%
CN(C)c1ccc(C(=O)c2ccc(N(C)C)c3ccccc23)cc1	-4%	68*	25*	19%	?	-22%
COC(=O)c1[nH]c2ccc(C)cc2c1NC(=O)CCN1CCN(C2CCCCC2)CC1	2%	-8	-1	0%	-20%	/
CC1(C(=O)OCC(=O)NC(=O)NCc2ccccc2)CC1(Cl)Cl (stereo unspecified)	-8%	-2	11	/	-10%	19%
